Data as given in article PMC4552634, “A New Set of Chemical Starting Points with Plasmodium falciparum Transmission-Blocking Potential for Antimalarial Drug Discovery” (PLoS ONE, 2015).
The campaign covered roughly 13,000 compounds. About 3,200 (25%) showed an effect of 50% or more. The list shows a part of the results.

Test system: P. falciparum stage V gametocytes
Design: BacTiter-Glo ATP luminescence viability of purified stage V gametocytes in 384-well plates, per cent inhibition versus DMSO
Settings: 48 h, 5 µM; inhibitor

First: O=c1ccc(-c2nc3cc(Cl)c(Cl)cc3n2Cc2ccc(Cl)cc2Cl)c[nH]1 [TCMDC-124041]
Second: COc1ccc(Cl)cc1N1CCN(CCCNC(=O)c2ccc(-c3nc4cc(Cl)c(Cl)cc4[nH]3)c(C)c2)CC1 [TCMDC-140082]
The “% Inhibition” value of the first is higher: 6.921% for the first, -14.21% for the second.

Going from Cc1ccc(Nc2nc(C)cc(Nc3cccc(NS(C)(=O)=O)c3)n2)cc1 [TCMDC-133449] to C[C@H](CNc1ccnc(Nc2ccc3[nH]c(=O)[nH]c3c2)n1)c1ccccc1 [TCMDC-136804], the “% Inhibition” value falls from 22.69% to -43.48%.

First: CCCc1cc(Cc2cnc(N)nc2N)cc(CCC)c1OCCCCCC(=O)OCC [TCMDC-137289]
Second: COc1ccc2nc(-c3cc(-c4ccc(NC(=O)C(C)C)cc4)cnc3N)[nH]c2c1 [TCMDC-135322]
The “% Inhibition” value of the first is lower: -20.26% for the first, 10.64% for the second.

Compared with Cc1ccc(NC(=O)c2ccc(N3CCN(c4ccncc4)CC3)cc2)cc1F [TCMDC-135126], Cc1ccc(NC(=O)c2ccc(N3CCN(c4ccncc4)CC3)cn2)cc1F [TCMDC-135156] is higher in “% Inhibition” value: 6.025% for the first, 103.4% for the second.

First: Cc1ccc(NC(=O)c2ccnc(N3CCN(c4ccncc4)CC3)c2)cc1F [TCMDC-135102]
Second: Cc1ccc(NC(=O)c2nc(N3CCN(c4ccncc4)CC3)ccc2Cl)cc1F [TCMDC-135103]
The “% Inhibition” value of the first is lower: 18.96% for the first, 90.08% for the second.

Going from COc1cccc(NC(=O)c2nc(N3CCN(c4ccncc4)CC3)ccc2Cl)c1 [TCMDC-135104] to O=C(Nc1ccc2c(c1)CCC2)c1nc(N2CCN(c3ccncc3)CC2)ccc1Cl [TCMDC-135105], the “% Inhibition” value rises from 27.68% to 30.18%.

Going from CC(C)(C)C(=O)Nc1ccc(N2CCN(C(c3ccccc3)c3ccccc3)CC2)c(Cl)c1 [TCMDC-133713] to Oc1ccc(Cl)cc1CN1CCC(CCOC(c2ccccc2)c2ccccc2)CC1 [TCMDC-136036], the “% Inhibition” value falls from 36.59% to 7.087%.

Compared with O=C(Cn1cc(C=C2SC(=NC3CCCC3)N(C3CCCC3)C2=O)c2ccccc21)N1CCCC1 [TCMDC-124810], COc1ccccc1C1CCN(C2CCC(NC(=O)/C=C/c3ccc(F)c(F)c3)CC2)CC1 (centres unmarked) [TCMDC-133493] is lower in “% Inhibition” value: -5.018% for the first, -77.67% for the second.

Going from COc1ccc2nccc(N(C)CC3(O)CCN(CCc4ccc5c(c4)NC(=O)CS5)CC3)c2n1 [TCMDC-141472] to COc1ccc2nccc(N(C)CC3(O)CCC(NCc4cc5c(cn4)OCCO5)CC3)c2n1 (centres unmarked) [TCMDC-134497], the “% Inhibition” value falls from 49.29% to 30.63%.

Going from O=C(CSc1nc2ccc([N+](=O)[O-])cc2s1)Nc1ccccc1-c1ccccc1 [TCMDC-124341] to CC(C)C(C)(C#N)NC(=O)CSc1nc2ccc([N+](=O)[O-])cc2s1 (centres unmarked) [TCMDC-123610], the “% Inhibition” value rises from 43.04% to 79.56%.

First: CCCCC(=O)Nc1nc2ccc([N+](=O)[O-])cc2s1 [TCMDC-123686]
Second: O=[N+]([O-])c1nc(Br)n(Cc2ccc(Cl)cc2)n1 [TCMDC-125048]
The “% Inhibition” value of the first is lower: -7.174% for the first, 51.98% for the second.

Compared with N=c1ccn(CC(=NO)c2ccc(Cl)c(Cl)c2)cc1 [TCMDC-139033], Clc1ccc(Cn2nc(Br)nc2Br)c(Cl)c1 [TCMDC-125047] is lower in “% Inhibition” value: -35.74% for the first, -61.09% for the second.

First: Cc1ccc(C2CCN(CCCCNC(=O)c3ccc(NC(=O)c4ccc(Cl)cc4)cc3)CC2)c(C)c1 [TCMDC-138354]
Second: O=C(NCCCCN1CCC(c2ccc3c(c2O)CCCC3)CC1)c1ccc(NC(=O)c2ccc(Cl)cc2)cc1 [TCMDC-138645]
The “% Inhibition” value of the first is lower: 9.967% for the first, 88.57% for the second.

Going from C=Cc1c(C2CCN(CCCCNC(=O)c3ccc(-c4ccc(C#N)cc4)cc3)CC2)ccc2c1CCCC2 [TCMDC-135273] to CC(Oc1c(C2CCN(CCCCNC(=O)c3ccc(-c4ccc(C#N)cc4)cc3)CC2)ccc2c1CCCC2)C(N)=O (centres unmarked) [TCMDC-134551], the “% Inhibition” value rises from 38.74% to 41.12%.

First: N#Cc1ccc(-c2ccc(C(=O)NCCCCN3CCC(c4cc(Br)c5c(c4O)CCCC5)CC3)cc2)cc1 [TCMDC-135238]
Second: O=C(NCCCCN1CCC(c2ccc3c(c2O)CCCC3)CC1)c1ccc(-c2ccc(Cl)cc2)cc1 [TCMDC-138661]
The “% Inhibition” value of the first is lower: -99.04% for the first, 61.25% for the second.

Going from CC(=O)c1ccc(-c2ccc(C(=O)NCCCCN3CCC(c4ccc5c(c4O)CCCC5)CC3)cc2)cc1 [TCMDC-138653] to CC(Oc1c(C2CCN(CCCCNC(=O)c3ccc(-c4ccc(Cl)cc4)cc3)CC2)ccc2c1CCCC2)C(N)=O (centres unmarked) [TCMDC-134653], the “% Inhibition” value rises from 60.63% to 65.96%.

First: CC(C)(Oc1c(C2CCN(CCCCNC(=O)c3ccc(-c4ccc(Cl)cc4)cc3)CC2)ccc2c1CCCC2)C(N)=O [TCMDC-134939]
Second: COc1ccc2c(c1C1CCN(CCCCNC(=O)c3ccc(NC(=O)c4ccc(Cl)cc4)cc3)CC1)CCCC2 [TCMDC-138553]
The “% Inhibition” value of the first is lower: -3.044% for the first, 46.07% for the second.

Going from CN/C(=C\[N+](=O)[O-])NCCSCc1cc(C)c(CN(C)C)s1 [TCMDC-131256] to CNC(=O)Cc1ccc(C(=O)Nc2cccc(-c3cccc(-c4nc5c(C)cccc5[nH]4)c3)c2)cc1 [TCMDC-137075], the “% Inhibition” value falls from 8.916% to -29.46%.

Compared with Cc1cc(O)c2c3c1C(=O)C=C1C3c3c(c(O)cc(O)c3C(=O)C1(C)C)C2=O (centres unmarked) [TCMDC-132049], Cc1cccc2nc(-c3cccc(-c4cccc(CNCc5ccc(S(C)(=O)=O)cc5)c4)c3)[nH]c12.O=C(O)C(F)(F)F [TCMDC-132896] is lower in “% Inhibition” value: 13.87% for the first, -8.61% for the second.

First: CC(C)Sc1nc2c(c(=O)n1CCc1ccccc1)C1(CCCCC1)Cc1ccccc1-2 [TCMDC-123894]
Second: CN(c1ccnc(Nc2ccc(CS(C)(=O)=O)cc2)n1)C1CCN(Cc2ccccc2)CC1 [TCMDC-134396]
The “% Inhibition” value of the first is lower: -24.8% for the first, -3.005% for the second.

Compared with O=C(Nc1ccc2c(c1)OCO2)c1cc(-c2cccnc2)cnc1NCc1ccc2c(c1)OCO2 [TCMDC-136698], Cc1cccc2nc(-c3ccc(-c4ccc(CNCCc5ccncc5)cc4)cc3)[nH]c12.O=C(O)C(F)(F)F [TCMDC-132855] is higher in “% Inhibition” value: -17.08% for the first, 4.84% for the second.

First: Cc1cccc2nc(-c3cccc(-c4cccc(CN5CCN(c6ccc(C#N)cn6)CC5)c4)c3)[nH]c12.O=C(O)C(F)(F)F [TCMDC-133118]
Second: Cc1cccc2nc(-c3cccc(-c4ccc(CNCc5ccc(S(C)(=O)=O)cc5)cc4)c3)[nH]c12.O=C(O)C(F)(F)F [TCMDC-132898]
The “% Inhibition” value of the first is higher: 18.89% for the first, -16.63% for the second.

Compared with COc1ccc(CNCc2ccc(-c3ccc(-c4nc5cccc(C)c5[nH]4)cc3)cc2)cc1.O=C(O)C(F)(F)F [TCMDC-132720], CNc1ccc(CNCc2ccc(-c3ccc(-c4nc5cccc(C)c5[nH]4)cc3)cc2)cc1.O=C(O)C(F)(F)F [TCMDC-132984] is higher in “% Inhibition” value: -4.275% for the first, 83.67% for the second.

Cc1cccc2nc(-c3ccc(-c4ccc(CNCc5ccc(S(C)(=O)=O)cc5)cc4)cc3)[nH]c12.O=C(O)C(F)(F)F [TCMDC-132905] was tested, and the “% Inhibition” value was 55%.
